High-throughput results: PubChem BioAssay, National Center for Advancing Translational Sciences (NCATS)
Hits are enriched below; roughly 4.7% of the tested compounds scored in any of these assays.
D3 antag = antagonists of human D3 dopamine receptor. D3R cells, DiscoveRx beta-arrestin luminescence, antagonist mode; stronger effect = lower value. AID 652054. 2.5% of 360,000 active. P35462. max response, negative = inhibition, %; in the data active = max response below about -50%; inconclusive = no clear call, values can overlap the other calls; note: % is set by controls: 0 for no effect and ±100 for the full control effect
Target sequence (P35462 whole entry, looked up): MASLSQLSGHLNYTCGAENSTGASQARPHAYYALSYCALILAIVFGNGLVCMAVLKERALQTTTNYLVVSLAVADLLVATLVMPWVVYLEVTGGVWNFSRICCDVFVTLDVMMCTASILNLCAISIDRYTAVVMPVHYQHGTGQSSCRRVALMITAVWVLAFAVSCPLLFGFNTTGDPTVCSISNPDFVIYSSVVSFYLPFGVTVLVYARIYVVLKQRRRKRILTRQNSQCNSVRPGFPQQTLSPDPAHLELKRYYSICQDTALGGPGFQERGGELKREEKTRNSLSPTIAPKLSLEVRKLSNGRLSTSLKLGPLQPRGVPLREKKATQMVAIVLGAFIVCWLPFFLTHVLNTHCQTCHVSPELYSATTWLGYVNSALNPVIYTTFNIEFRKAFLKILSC
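Cells plated overnight at 1500 cells/well, then exposed to library compounds with dopamine controls for 90 minutes at 37 degrees C. DiscoveRx reagent added for 30–60 minutes at room temperature; luminescence read, quantitative HTS format.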
ATXN2 expr inh = inhibitors of ATXN2 expression; HEK-293 ATXN2-luciferase reporter, luminescence, 24 h; AID 1745845; 0.72% of 360,000 active; Potency, µM (titrated, usually from 57 µM), without a hit: top-dose activity change, negative = inhibition, hits mostly inhibitors; note: potency is the fitted concentration of half-maximal effect; % is set by controls: 0 for no effect and ±100 for the full control effect; nearly all actives have a fitted effect of over 55% in size
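ATXN2-luciferase reporter cells (luciferase flanked by upstream and downstream ATXN2 gene portions) were treated 24 h at 37 °C with compounds at up to 57 uM. SteadyGlo luminescence gave expression; GF-AFC fluorescence gave viability.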
TGFb SMAD3 inh = TGF-b pathway inhibition; AID 588855; 1.2% of 410,000 active; HepG2 CAGA-GFP TGF-b/SMAD3 reporter, GFP fluorescence, 18 h; TGF-beta stimulated, 500 pg/mL final; Potency, µM (titrated, usually from 46.1 µM), without a hit: at the top dose activity, negative = inhibition, hits mostly inhibitors; note: potency is the fitted concentration of half-maximal effect; % is set by controls: 0 for no effect and ±100 for the full control effect; nearly all actives have a fitted effect of over 65% in size
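HEPG2 CAGA-GFP reporter cells (1000/well, DMEM with 1% FBS) received compounds, then recombinant TGF-beta at 500 pg/mL final for 18 hours at 37 degrees C. Per-cell GFP summed per well was normalised to unstimulated and stimulated DMSO controls before curve fitting.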
HepG2 viability = HepG2 cytotoxicity, counter-screen for TGF-b inhibitors; HepG2 CAGA-GFP viability, ATP luminescence, 18 h; Potency, µM (doses to about 46.1 µM), inactives show at the highest dose activity change, negative = cytotoxicity, actives largely listed as cytotoxic; 0.76% of 410,000 active; AID 588856; note: potency is the fitted concentration of half-maximal effect
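HepG2 CAGA-GFP cells (1000/well, DMEM with 1% FBS) received compound, then TGF-beta at 500 pg/mL final, and were incubated 18 hours at 37 degrees C. Viability was read by CellTiter-Glo luminescence. Media-only wells were set as complete cell-killing and DMSO as no toxicity.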
DRD3 agonist = D3 dopamine receptor (human) agonism; P35462; 0.58% of 410,000 active; D3R DiscoveRx beta-arrestin cells, luminescence, 90 min; AID 652048; max activation, %; in the data active = max activation above about 30%; note: 0% is about no effect
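Agonist-mode cell screen: cells plated at 1500/well and incubated overnight at 37 °C, then exposed to library compounds for 90 min at 37 °C. Detection reagent was added for 30–60 min at room temperature, and luminescence was read.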
ATXN viability = reduces viability in counter-screen for ATXN expression inhibitors. S2 cells (HEK-293 line with an ATXN2-luciferase reporter) viability, CellTiter-Fluor protease fluorescence, 24 h. Potency, µM (highest dose often 56.7 µM), actives largely listed as cytotoxic. 0.49% of 400,000 active; note: potency is the fitted concentration of half-maximal effect; nearly all actives have a fitted effect of over 40% in size
* = called active by the depositor. Unless noted, calls come from the whole dose curve; as a rule, active = well fitted curve in the direction sought with a large enough effect; inconclusive = small, poorly fitted or top-dose-only effect, or another doubt; inactive = no such curve, though single readings can be large; an effect the other way counts as inactive or inconclusive.

Results for OC(c1ccc(F)cc1)c1nc(-c2cncnc2)cs1 (configuration not stated) ?
D3 antag: -24; ATXN2 expr inh: -2%; TGFb SMAD3 inh: 0%; HepG2 viability: 3.5µM*; DRD3 agonist: -7; ATXN viability: inactive

Results for CCC(C)NC(=O)CSc1nc2cc3c(cc2c(=O)n1Cc1ccc(C(=O)NCCc2ccc(OC)c(OC)c2)cc1)OCO3 (configuration not stated) ?
TGFb SMAD3 inh: 0%; HepG2 viability: -6%

How did NC(=O)CSc1nccn1Cc1ccccc1 do in these assays?
D3 antag: -11; ATXN2 expr inh: -8%; TGFb SMAD3 inh: -12%; HepG2 viability: -52%; DRD3 agonist: -7; ATXN viability: inconclusive

Results for COc1cc2c(cc1OC)CN(Cc1cccs1)CC2 ?
D3 antag: -54*; ATXN2 expr inh: -26%; TGFb SMAD3 inh: 0%; HepG2 viability: 1%; DRD3 agonist: -12; ATXN viability: inactive

Results for O=C(NNC1=C(C(=O)C(F)(F)F)CCC1)c1ccc(Br)cc1 ?
D3 antag: 10; ATXN2 expr inh: inconclusive; TGFb SMAD3 inh: 16µM*; HepG2 viability: 10µM*; DRD3 agonist: 10; ATXN viability: inconclusive

What do the screens show for `COc1ccc(Cc2cc(NCc3ccccc3)c3ncn(C(C)C)c3c2)cc1`?
D3 antag: 0; ATXN2 expr inh: -8%; TGFb SMAD3 inh: inconclusive; HepG2 viability: 11µM*; DRD3 agonist: -17; ATXN viability: inconclusive

What do the screens show for `Cc1nc([N+](=O)[O-])c(Br)n1CC(=O)c1cccc([N+](=O)[O-])c1`?
D3 antag: -51*; ATXN2 expr inh: inconclusive; TGFb SMAD3 inh: -28%; HepG2 viability: -30%; DRD3 agonist: 6; ATXN viability: inconclusive

Results for O=C(CNC(=O)c1ccccc1F)OCc1nc2ccccc2s1 ?
D3 antag: 16; ATXN2 expr inh: 29%; TGFb SMAD3 inh: 0%; HepG2 viability: 2%; DRD3 agonist: 5; ATXN viability: inactive

What do the screens show for `CN(C)S(=O)(=O)c1cccc(-c2nn(-c3ccccc3)cc2/C=C(\C#N)c2nc3ccccc3[nH]2)c1`?
D3 antag: 0; ATXN2 expr inh: -7%; TGFb SMAD3 inh: -8%; HepG2 viability: 4%; DRD3 agonist: -5; ATXN viability: inactive

How did CCOC(=O)C1CCN(C(=O)CN2c3ccc(CC)cc3-c3ccccc3S2(=O)=O)CC1 do in these assays?
ATXN2 expr inh: 19%; TGFb SMAD3 inh: -17%; HepG2 viability: -8%; DRD3 agonist: -11; ATXN viability: inactive

How did CN1CCN(c2cc(N3CCc4ccccc4C3)c(F)cc2[N+](=O)[O-])CC1 do in these assays?
D3 antag: -61*; ATXN2 expr inh: -30%; TGFb SMAD3 inh: inconclusive; HepG2 viability: 16µM*; DRD3 agonist: -22; ATXN viability: inconclusive

Results for Cc1cc(C)cc(OC(C)C(=O)Nc2nonc2-c2ccc(Br)cc2)c1 (configuration not stated) ?
ATXN2 expr inh: inconclusive; TGFb SMAD3 inh: 16µM*; HepG2 viability: -56%; DRD3 agonist: 3; ATXN viability: inconclusive

What do the screens show for `Cc1ccc(-c2cc(C(=O)N/N=C/c3ccccc3O)n[nH]2)o1`?
D3 antag: 9; ATXN2 expr inh: 20µM*; TGFb SMAD3 inh: inconclusive; HepG2 viability: -49%; DRD3 agonist: -3; ATXN viability: inconclusive

What do the screens show for `FC(F)(F)c1ccccc1Cc1c(-c2ccco2)nc2ccc(Cl)cn12`?
D3 antag: 0; ATXN2 expr inh: -38%; TGFb SMAD3 inh: inconclusive; HepG2 viability: 6.3µM*; DRD3 agonist: -12; ATXN viability: inconclusive

Results for CCN1CCCC1CNC(=O)c1cc(S(=O)(=O)CC)ccc1OC (configuration not stated) ?
DRD3 agonist: -24; ATXN viability: inactive

What do the screens show for `CCc1ccc(-c2nc3c(=O)n(C)c(=O)nc-3n(CC)n2)cc1`?
TGFb SMAD3 inh: 0.89µM*; HepG2 viability: 1.3µM*

Results for CCN1CCC[C@H]1CNC(=O)c1c(OC)ccc(Br)c1OC ?
D3 antag: -55*; ATXN2 expr inh: -3%; TGFb SMAD3 inh: 7%; HepG2 viability: -9%; DRD3 agonist: -79; ATXN viability: inactive

How did Nc1nc(-c2ccccc2)c(N=Nc2cccc3ccccc23)s1 do in these assays?
D3 antag: inconclusive; ATXN2 expr inh: -36%; TGFb SMAD3 inh: 11µM*; HepG2 viability: -101%; DRD3 agonist: -9; ATXN viability: inconclusive

What do the screens show for `COc1cccc(C(=O)NC2CC3CCCC(C2)N3Cc2ccc(F)cc2)c1` (configuration not stated)?
D3 antag: -107*; TGFb SMAD3 inh: -5%; HepG2 viability: -19%; DRD3 agonist: -12; ATXN viability: inactive

What do the screens show for `COc1cc(C(C)=O)ccc1OCCCN1CCC(Cc2ccccc2)CC1`?
D3 antag: -90*; ATXN2 expr inh: -24%; TGFb SMAD3 inh: 19%; HepG2 viability: -20%; DRD3 agonist: -21; ATXN viability: inconclusive

Results for Cc1cc(/C=C/c2ccnc3ccccc23)ccc1N ?
TGFb SMAD3 inh: inconclusive; HepG2 viability: -21%

How did CCCc1cc(C(=O)Cc2ccc(C(=O)OCC)o2)c(O)cc1O do in these assays?
D3 antag: 7; ATXN2 expr inh: -2%; TGFb SMAD3 inh: -5%; HepG2 viability: -7%; DRD3 agonist: 1; ATXN viability: inactive

How did CCC1(C2CCN(C(=O)c3ccc(C)c(C)c3)CC2)NC(=O)N(CCc2scnc2C)C1=O (configuration not stated) do in these assays?
ATXN viability: inactive

Results for O=C(c1ccccc1)c1ccc(OCCOCCN2CCN(Cc3ccccc3)CC2)cc1 ?
D3 antag: inconclusive; ATXN2 expr inh: inconclusive; TGFb SMAD3 inh: inconclusive; HepG2 viability: -35%; DRD3 agonist: -16; ATXN viability: inactive

Results for COc1cc(C=O)cc(OC)c1[N+](=O)[O-] ?
TGFb SMAD3 inh: -9%; HepG2 viability: 6%

What do the screens show for `CC(NS(=O)(=O)c1ccc(Br)cc1)C(c1cccs1)N1CCN(C)CC1` (configuration not stated)?
D3 antag: -52*; ATXN2 expr inh: -10%; TGFb SMAD3 inh: -1%; HepG2 viability: -20%; DRD3 agonist: -10; ATXN viability: inactive
